Results on eight compounds are retold here after PubChem BioAssay (NCI).

Compounds without any hit were thinned out: in the full panel of roughly 83,000, 20% have a hit.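 Compound tested at a single concentration for 48 hours in 96-well plates; a percent growth value below 10 was scored as active.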 A number with no mark means an inactive call. Active and inactive are the calls of the source.

Some test systems named below: DU-145 prostate; K-562 leukemia; MALME-3M melanoma; MDA-MB-231 breast; RXF 393 renal; SF-268 CNS; SF-295 CNS; SF-539 CNS; UACC-257 melanoma; M14 melanoma; HCT-15 colon; HT29 colon; SNB-75 CNS; SNB-19 CNS; U251 CNS; PC-3 prostate; SK-MEL-5 melanoma; UACC-62 melanoma; LOX IMVI melanoma; SK-MEL-28 melanoma.
What all share (assay): NCI-60 one-dose screen, 48 h (100 = growth as untreated, 0 = no growth, -100 = all killed)
Common to all, as to settings: 10 µM unless noted

For the compound `COc1ccc(/C=N\NC(=O)c2cnn(CC(O)c3ccccc3)c2N)cc1OCc1ccc(Cl)cc1` (stereo not given), the growth with DU-145 prostate is 55.3%; with K-562 leukemia it was 60.2%; in the test on MALME-3M melanoma it was 65.2%; in the test on MDA-MB-231 breast it was 67%; in the test on RXF 393 renal, 41.8%; in the test with SF-268 CNS it was 91.6%. Further, the growth in the test with SF-295 CNS is 56.9%; in the test with SF-539 CNS, 69.4%; in the test with UACC-257 melanoma it was 85%; in the test on M14 melanoma, 68.4%; in the test on HCT-15 colon, 70.5%; in the test on HT29 colon it was 90.6%. Moreover, the growth was 60.8% with SNB-75 CNS; 68.2% in the test with SNB-19 CNS; 60.6% in the test with U251 CNS; 63.6% with PC-3 prostate; 92.2% with SK-MEL-5 melanoma; 81.1% with UACC-62 melanoma. Besides, the growth was 54.6% with LOX IMVI melanoma and 71.4% with SK-MEL-28 melanoma.

Regarding `NC(N)=NS(=O)(=O)c1ccc(N=Nc2c(N)nn(-c3ccc([N+](=O)[O-])cc3[N+](=O)[O-])c2N)cc1`, the growth is 107% with DU-145 prostate; 87.4% in the test on K-562 leukemia; 106% in the test on MALME-3M melanoma; 102% with MDA-MB-231 breast; 89% in the test with RXF 393 renal; 100% with SF-268 CNS. In addition, the growth with SF-295 CNS is 108%; in the test with SF-539 CNS it was 95%; in the test on UACC-257 melanoma, 103%; in the test on M14 melanoma, 102%; in the test on HCT-15 colon, 99.9%; in the test on HT29 colon, 105%. Moreover, the growth with SNB-75 CNS is 94.7%; in the test with SNB-19 CNS, 99.8%; in the test on U251 CNS, 99.9%; in the test on PC-3 prostate it was 92.8%; in the test with SK-MEL-5 melanoma, 99%; in the test with UACC-62 melanoma it was 95.2%. The values for the growth in the test on LOX IMVI melanoma and with SK-MEL-28 melanoma were 97.2% and 109%, respectively.

`N#Cc1nc(-c2ccc(Cl)cc2)oc1N1CCC(S(=O)(=O)N2CCOCC2)CC1`: the growth in the test on DU-145 prostate is 105%; with K-562 leukemia it was 101%; in the test on MALME-3M melanoma, 99.2%; with MDA-MB-231 breast it was 94.7%; in the test on RXF 393 renal, 99.8%; in the test on SF-268 CNS, 96.6%. The growth with SF-295 CNS is 102%; in the test with SF-539 CNS, 93.6%; in the test with UACC-257 melanoma it was 108%; in the test with M14 melanoma, 107%; in the test with HCT-15 colon it was 105%; with HT29 colon, 98%. The growth in the test with SNB-75 CNS was 94.2%; with SNB-19 CNS, 92.2%; with U251 CNS, 102%; in the test on PC-3 prostate it was 95.4%; in the test with SK-MEL-5 melanoma it was 98.1%; with UACC-62 melanoma, 94.1%. For the same compound, the growth in the test on LOX IMVI melanoma is 81.7%; in the test with SK-MEL-28 melanoma, 101%.

As for `C#CCOc1cccc(-c2nc(N)nc(Nc3ccccc3SSc3ccccc3Nc3nc(N)nc(-c4cccc(OCC#C)c4)n3)n2)c1`, the growth with DU-145 prostate was 55.2%; in the test on K-562 leukemia, 43.5%; with MALME-3M melanoma, 96.8%; with MDA-MB-231 breast, 48.1%; in the test with RXF 393 renal, 81.8%; in the test with SF-268 CNS, -11.5% (active). Moreover, the growth in the test with SF-295 CNS is -69.8% (active); in the test on SF-539 CNS, 59.2%; in the test on UACC-257 melanoma, 108%; with M14 melanoma, 66.6%; in the test with HCT-15 colon, 28.6%; in the test on HT29 colon it was 96.9%. The growth in the test on SNB-75 CNS is 27.7%; in the test with SNB-19 CNS it was -9.77% (active); in the test on U251 CNS, -48.9% (active); in the test with PC-3 prostate, 7.33% (active); with SK-MEL-5 melanoma, 57.3%; in the test with UACC-62 melanoma, 63.9%. Also, the growth was -52.8% (active) in the test on LOX IMVI melanoma and 88.9% in the test with SK-MEL-28 melanoma.

With `NC1=NC2(CCCC2)N(c2ccc(S(=O)(=O)Nc3nccs3)cc2)C(N)=N1`, the growth was 111% in the test with DU-145 prostate; 96.5% in the test with K-562 leukemia; 101% in the test with MALME-3M melanoma; 100% with MDA-MB-231 breast; 104% in the test on RXF 393 renal; 105% with SF-268 CNS. Further, the growth was 104% with SF-295 CNS; 95% in the test on SF-539 CNS; 101% in the test with UACC-257 melanoma; 108% in the test on M14 melanoma; 100% in the test with HCT-15 colon; 109% with HT29 colon. For the same compound, the growth is 112% in the test with SNB-75 CNS; 100% in the test with SNB-19 CNS; 104% in the test with U251 CNS; 102% in the test on PC-3 prostate; 100% with SK-MEL-5 melanoma; 98.9% with UACC-62 melanoma. Also, the growth in the test with LOX IMVI melanoma is 99%; with SK-MEL-28 melanoma it was 105%.

As for `NC(=S)n1c(=O)n(-c2cccc(C(F)(F)F)c2)c(=O)c2cc(-c3ccc(F)cc3F)ccc21`, the growth in the test on DU-145 prostate is 24.5%; with K-562 leukemia, 8.79% (active); in the test with MALME-3M melanoma, -17.5% (active); with MDA-MB-231 breast it was -11.3% (active); with RXF 393 renal it was 0.891% (active); in the test with SF-268 CNS, 13.3%. The growth was -12% (active) in the test with SF-295 CNS; 17.2% in the test on SF-539 CNS; -7.03% (active) in the test with UACC-257 melanoma; 14.5% in the test with M14 melanoma; 9.27% (active) with HCT-15 colon; 37.4% in the test on HT29 colon. Moreover, the growth was -24.9% (active) with SNB-75 CNS; 15.6% in the test on SNB-19 CNS; 9.68% (active) in the test on U251 CNS; 0.986% (active) with PC-3 prostate; -57.3% (active) with SK-MEL-5 melanoma; -3.3% (active) in the test with UACC-62 melanoma. Also, the growth with LOX IMVI melanoma was -46.5% (active); in the test with SK-MEL-28 melanoma, 23%.

With `Cc1[nH]c(C(=O)Nc2ccccc2OCc2cccc(C(=O)NCCN)c2)cc1Cl`, the growth with DU-145 prostate is 36.5%; with K-562 leukemia, 2.16% (active); in the test with MALME-3M melanoma it was 83.3%; in the test with MDA-MB-231 breast, 96%; in the test with RXF 393 renal, 96.3%; in the test with SF-268 CNS, 88.3%. Further, the growth was 101% with SF-295 CNS; 97.2% with SF-539 CNS; 99.4% in the test on UACC-257 melanoma; 85.5% in the test on M14 melanoma; 106% with HCT-15 colon; 69.4% with HT29 colon. In addition, the growth with SNB-75 CNS is 74.4%; in the test with SNB-19 CNS, 85.8%; with U251 CNS it was 53.3%; in the test on PC-3 prostate it was 96.5%; with SK-MEL-5 melanoma it was 99.3%; in the test with UACC-62 melanoma it was 68.4%. In addition, the figures for the growth with LOX IMVI melanoma and in the test on SK-MEL-28 melanoma were 35.6% and 37.6%, respectively.

For `Cc1cc(NS(=O)(=O)c2ccc(NC(=O)CSc3nc4ccccc4c(=O)n3-c3ccccc3)cc2)no1`, the growth is 108% with DU-145 prostate; 54.1% in the test with K-562 leukemia; 94.7% in the test with MALME-3M melanoma; 98.7% in the test with MDA-MB-231 breast; 93.8% in the test on RXF 393 renal; 98.9% in the test on SF-268 CNS. Besides, the growth in the test on SF-295 CNS is 99.2%; in the test with SF-539 CNS, 95.3%; in the test with UACC-257 melanoma, 98.4%; in the test with M14 melanoma, 90.3%; in the test with HCT-15 colon it was 106%; in the test with HT29 colon it was 104%. Besides, the growth with SNB-75 CNS was 77.3%; in the test on SNB-19 CNS, 94.2%; in the test with U251 CNS, 100%; in the test on PC-3 prostate it was 95%; in the test on SK-MEL-5 melanoma it was 98.4%; in the test on UACC-62 melanoma, 88.6%. For the same compound, the growth was 94.1% in the test with LOX IMVI melanoma and 95.9% in the test with SK-MEL-28 melanoma.
